High-throughput results: PubChem BioAssay, National Center for Advancing Translational Sciences (NCATS)
Rows were chosen to be rich in hits. Some 3.3% of all compounds tested hit in one or more screens of this group.
Tb PYK inh: qHTS of Trypanosoma Brucei Inhibitors. pyruvate kinase (Trypanosoma brucei), Q57TT1. TbPYK enzyme, Kinase-Glo Plus ATP luminescence, 45 min. Potency, µM (highest dose often 76.8 µM), for inactives: top-dose activity, negative = inhibition, usual class: inhibitors. 410,000 tested, 0.12% active; also: nearly all actives have a fitted effect of over 50% in size
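Assay buffer: 50 mM TEA pH 7.2, 100 mM KCl, 10 mM MgCl2, 0.05% BSA, 0.01% Tween-20. Pyruvate kinase from T. brucei plus substrate met compound, then ADP (130 uM final). Luminescence was read post 45 min RT.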
Giardia FBPA inh-1: qHTS Assay for Inhibitors of Fructose-1,6-bisphosphate Aldolase from Giardia Lamblia | 290,000 tested, 0.71% active | Potency, µM (doses to about 59.6 µM), for the others: top-dose activity, negative = inhibition, most hits filed as inhibitors | purified Giardia FBPA | AID 2451, 2010 | A8B2U2; also: nearly all actives have a fitted effect of over 55% in size
Target sequence (A8B2U2 whole entry, looked up): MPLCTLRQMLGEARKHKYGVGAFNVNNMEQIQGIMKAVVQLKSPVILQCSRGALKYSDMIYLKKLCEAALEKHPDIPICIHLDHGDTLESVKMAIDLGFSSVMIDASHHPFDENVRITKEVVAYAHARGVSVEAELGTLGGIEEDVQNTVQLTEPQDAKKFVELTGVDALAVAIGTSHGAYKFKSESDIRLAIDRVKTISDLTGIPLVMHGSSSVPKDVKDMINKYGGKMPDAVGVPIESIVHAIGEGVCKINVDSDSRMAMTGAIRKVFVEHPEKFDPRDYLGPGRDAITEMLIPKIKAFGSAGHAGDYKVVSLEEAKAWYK
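Giardia FBPA (40 nM reagent) was preincubated 10 min at RT with compound (up to 57.5 uM final), then substrate plus GAPDH/TPI/NAD/arsenate coupling system with diaphorase/resazurin was added; resorufin fluorescence (525/598 nm) was read after 20 min.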
RE007 growth inh: qHTS Assay for Inhibitors of the HIV-1 protein Vpr. S. pombe RE007 Vpr strain, BacTiter-Glo ATP luminescence, 24 h. Potency, µM (titrated, usually from 92.2 µM), for inactives: at the highest dose activity change, negative = less growth, most hits filed as inhibitors. 360,000 tested, 0.21% active. AID 651644, 2012; active = well fitted falling curve with a large enough effect; inconclusive = small, poorly fitted or top-dose-only effect; inactive = no such curve, though single readings can be large or run the other way; also: nearly all actives have a fitted effect of over 50% in size
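Fission yeast RE007 carrying one integrated HIV-1 vpr copy, seeded at OD 0.01 in PMG+AL medium with 23 nL pinned compound. Grown 24 h at 30 degrees; viability read by BacTiter-Glo luminescence after 5 min.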
Sm TGR inh: qHTS Assay for the Inhibitors of Schistosoma Mansoni Peroxiredoxins; Schistosoma mansoni thioredoxin glutathione reductase (TGR), Q962Y6; purified TGR, DTNB reduction, TNB absorbance 405 nm; Potency, µM (doses to about 114 µM), without a hit: at the top dose activity change, negative = inhibition, hits mostly inhibitors; 360,000 tested, 3% active; AID 485364, 2010; also: nearly all actives have a fitted effect of over 60% in size
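First, TGR (20 nM dispensed) and NADPH were mixed with compound. Second, a 15 min room-temperature incubation followed. Third, further NADPH and then DTNB were added to start the reaction. Finally, TNB absorbance was monitored kinetically.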
LmPK inhibitor: qHTS Assay for Inhibitors of Leishmania Mexicana Pyruvate Kinase (LmPK) | Q27686 | purified LmPK, Kinase-Glo ATP luminescence, 1 h | Potency, µM (highest dose often 57.5 µM), for the others: top-dose activity change, negative = inhibition, hits mostly inhibitors | 290,000 tested, 0.37% active | AID 1721, 2009
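In 50 mM imidazole pH 7.2 with 7 mM MgCl2, LmPK (0.1 nM) turned over PEP (0.5 mM) and ADP (0.1 mM) for 1 h at room temperature. Luciferase read-out of ATP.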
Giardia growth: qHTS Assay for Inhibitors of Fructose-1,6-bisphosphate Aldolase from Giardia Lamblia: Giardia lamblia growth inhibition. shares compounds with Giardia FBPA inh-1. Giardia lamblia trophozoite growth inhibition. Potency, µM (series often up to 57.5 µM), for the others: top-dose activity change, negative = inhibition, hits mostly inhibitors. 1,500 tested, 5% active;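 also: trophozoites exposed to compound for 48 h at 37 °C; nearly all actives have a fitted effect of over 70% in size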
Mammal cell tox: qHTS Assay for Inhibitors of Fructose-1,6-bisphosphate Aldolase from Giardia Lamblia: Mammalian cellular toxicity. shares compounds with Giardia FBPA inh-1. mammalian cell viability counter-screen, qHTS. 1,500 tested, 4% active. Potency, µM (doses to about 57.5 µM), for the others: top-dose viability change, negative = toxicity, usual class: inhibitors;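 also: Chinese hamster ovary cells used as mammalian cytotoxicity surrogate; viability measured as cellular ATP by luminescence; compound exposure lasted 48 h before reading; nearly all actives have a fitted effect of over 60% in size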
Giardia FBPA inh-2: qHTS Assay for Inhibitors of Fructose-1,6-bisphosphate Aldolase from Giardia Lamblia: Primary screen confirmation | Potency, µM (titrated, usually from 57.5 µM), without a hit: at the top dose activity change, negative = inhibition, hits mostly inhibitors | purified Giardia aldolase enzyme activity, qHTS | AID 2787, 2010 | 1,500 tested, 5% active | shares compounds with Giardia FBPA inh-1; also: nearly all actives have a fitted effect of over 45% in size
Rabbit FBPA inh: qHTS Assay for Inhibitors of Fructose-1,6-bisphosphate Aldolase from Giardia Lamblia: Rabbit FBPA Selectivity; 1,500 tested, 4% active; Potency, µM (highest dose often 57.5 µM), without a hit: top-dose activity, negative = inhibition, actives largely listed as inhibitors; shares compounds with Giardia FBPA inh-1; Rabbit muscle FBPA enzyme inhibition, selectivity counter-screen; also: nearly all actives have a fitted effect of over 60% in size
Target sequence (P00883 whole entry, looked up): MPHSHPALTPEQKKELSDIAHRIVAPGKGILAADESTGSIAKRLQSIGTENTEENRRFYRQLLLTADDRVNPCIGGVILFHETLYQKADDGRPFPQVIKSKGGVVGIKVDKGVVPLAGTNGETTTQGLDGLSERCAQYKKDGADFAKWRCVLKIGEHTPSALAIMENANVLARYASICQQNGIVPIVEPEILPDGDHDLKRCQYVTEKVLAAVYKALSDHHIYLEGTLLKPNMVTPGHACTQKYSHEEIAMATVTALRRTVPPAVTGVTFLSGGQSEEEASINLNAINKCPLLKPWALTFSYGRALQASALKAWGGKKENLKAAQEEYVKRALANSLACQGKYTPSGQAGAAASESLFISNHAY
GAPDH coupling: qHTS Assay for Inhibitors of Fructose-1,6-bisphosphate Aldolase from Giardia Lamblia: Coupling assay counterscreen confirmation; shares compounds with Giardia FBPA inh-1; GAPDH coupling enzyme counterscreen, biochemical, qHTS; Potency, µM (titrated, usually from 57.5 µM), for inactives: at the highest dose activity change, negative = inhibition, most hits filed as inhibitors; 1,500 tested, 6% active; AID 2795, 2010; also: nearly all actives have a fitted effect of over 55% in size
The depositor's hits bear a star; ? = inconclusive; . = no result shown; [ ] = dose if it differs, or a comment. Unless noted, calls follow the shape of the dose curve; as a rule, active = well fitted curve in the direction sought with a large enough effect; inconclusive = small, poorly fitted or top-dose-only effect, or another doubt; inactive = no such curve, though single readings can be large; an effect the other way counts as inactive or inconclusive. % is scaled to controls: 0 for no effect and ±100 for the full control effect; potency is read from the fitted curve at half-maximal effect.

SMILES	Tb PYK inh	Giardia FBPA inh-1	RE007 growth inh	Sm TGR inh	LmPK inhibitor	Giardia growth	Mammal cell tox	Giardia FBPA inh-2	Rabbit FBPA inh	GAPDH coupling
Cc1ccccc1/C=N/n1c(-c2ccccn2)n[nH]c1=S	?	4µM*	6%	9%	11%	4%[38.3 µM]	-8%	-15%	-17%	-17%
Nn1c(SCC(=O)Nc2ccc3c(c2)OCCO3)nncc1=O	1%	25µM*	-5%	-22%	-8%	21%	18%	-7%	2%	15%
O=C(NC(=S)NCCN1CCOCC1)c1ccc(F)cc1	13%	0%	-22%	5%	-10%	.	.	.	.	.
CN1CCN(C(=S)NC(=O)c2cccc([N+](=O)[O-])c2)CC1	5%	1.8µM*	-4%	-3%	1%	-22%[38.3 µM]	-16%	-5%	0%	-1%
CC(C)(C)OC(=O)[C@H](Cc1ccccc1)NC(=O)c1[nH]cnc1C(=O)Nc1ccccc1F	7%	.	-14%	.	.	.	.	.	.	.
Cc1ccc(C(=O)Nc2ccc(S(=O)(=O)Nc3ncccn3)cc2)cc1[N+](=O)[O-]	4%	25µM*	3%	0%	-4%	-14%[10.4 µM]	3%	-7%	7%	-17%
Cc1ccc(C(=O)NNC(=S)NC(=O)c2ccc(Cl)cc2Cl)cc1	-4%	?	-18%	-1%	0%	-33%[38.3 µM]	?	10%	4%	11%
CCNC(=S)NS(=O)(=O)c1ccc(CC)cc1	1%	6.3µM*	-12%	?	0%	3%[10.4 µM]	5%	9%	4%	20%
Cc1ccc(NC(=S)Nn2cnnc2)cc1	-18%	16µM*	-21%	.	1%	?	7%	4%	7%	18%
O=C(O)c1ccccc1C(=O)N1CCc2c([nH]c3ccccc23)C1C(F)(F)F (configuration not stated)	2%	14%	-5%	-2%	-1%	.	.	.	.	.
N/C(=N\NC(=O)Nc1ccccc1)c1ccccn1	0%	20µM*	-3%	13%	-1%	-10%[10.4 µM]	-1%	-7%	5%	-1%
O=C(COc1ccccc1Cl)Nc1ccc(N2CCN(C(=O)c3ccccc3)CC2)cc1	-6%	.	2%	4%	-12%	.	.	.	.	.
COc1ccc(C)cc1-n1[nH]nnc1=S	-17%	14µM*	-11%	2%	3%	-47%	16%	3%	7%	13%
Cc1ccc(S(=O)(=O)N2CCN(CCc3ccccc3)CC2)c(C)c1	1%	20µM*	5%	0%	-15%	-3%	8%	5%	19%	6%
Cc1ccccc1C(N)c1ccncc1 (configuration not stated)	2%	14µM*	5%	?	9%	-9%	26%	5%	13%	-2%
O=C(CCc1ccccc1)NNC(=O)c1ccccn1	-7%	18µM*	-12%	1%	1%	11µM*	?	3%	2%	-4%
CSS(=O)(=O)c1cccc2cccnc12	?	18µM*	1%	0%	10%	23%	0%	-15%	?	?
O=C(NC(=S)N1CCCCC1)c1csc([N+](=O)[O-])c1	-18%	13µM*	-3%	-16%	-27%	1µM*	-3%	-2%	5%	10%
COc1ccc(C(=O)Nc2ccccc2C(=O)N/N=C/c2ccccn2)cc1OC	-10%	?	?	-10%	?	.	.	.	.	.
CCOC(=O)c1c(C)nc2sc3c(c2c1-c1ccc(OC)cc1)NC(c1ccccc1)NC3=O (configuration not stated)	-4%	1%	26%	-1%	5%	.	.	.	.	.
COc1ccccc1CNC(=O)COC(=O)/C=C/c1ccc(OC(F)F)c(OC)c1	1%	.	-11%	-1%	.	.	.	.	.	.
CN(C)c1ccc(NC2=C(Cl)C(=O)c3ccccc3C2=O)cc1	?	?	?	8.9µM*	-28%	11µM*	33µM*	?	?	3.7µM*
C=CCc1cc(Cl)ccc1OCCN1CC(C)OC(C)C1 (configuration not stated)	-12%	18µM*	-4%	.	0%	-19%	-7%	-6%	-2%	0%
Cn1nnc(NC(=S)NC(=O)/C=C/c2ccco2)n1	-22%	3.5µM*	-9%	3.2µM*	13%	-28%[38.3 µM]	-2%	-19%	-20%	-23%
CCNC(=S)NS(=O)(=O)c1ccc(C)cc1	-5%	3.5µM*	7%	-9%	0%	17%[38.3 µM]	-3%	7%	12%	-1%
COc1ccc(OC)c(/C=C(\C#N)c2nc(-c3ccc(F)cc3)cs2)c1	0%	.	.	8%	.	.	.	.	.	.
COc1ccc(CNC2CCSc3ccccc32)cc1OC (configuration not stated)	32%	28µM*	-19%	2%	-4%	8%[10.4 µM]	25%	1%	4%	3%
CCN(C(=O)CSc1nnc(-c2ccc(Cl)cc2)o1)c1ccccc1	3%	.	.	3%	.	.	.	.	.	.
Cc1ccc(OCCCn2ccnc2)c(Br)c1	14%	18µM*	-5%	3%	-4%	-8%[10.4 µM]	19%	2%	14%	3%
